KLF5 inhibitor = inhibitors of KLF5 expression. DLD-1 KLF5 promoter-luciferase reporter, luminescence. inhibition, % at 5 µM. hit rate 0.23% among 290,000. AID 1700;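 active = inhibition above a per-plate limit of that plate's mean compound inhibition plus 3 SD, cut at about 60% in these data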;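 also: higher means less KLF5 promoter-driven luciferase light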
697 NFkB inh = lowers PMA/ionomycin-induced NF-kB signal in 697 B cells. 697 B-cell NF-kB luciferase reporter, 16 h. AID 435022. hit rate 0.33% among 330,000. inhibition, % at 4 µM; in the data active = inhibition above about 35%
Jurkat NFkB inh = lowers PMA/ionomycin-induced NF-kB signal in Jurkat cells. PMA/ionomycin-induced NF-kB luciferase reporter, luminescence. inhibition, % at 4 µM. hit rate 0.53% among 330,000. AID 435003; in the data active = inhibition above about 50%
aSyn 5UTR inh = MLPCN primary screen, SNCA 5' untranslated region; inhibition, % (tested at 7.5 µM); alpha-synuclein 5'UTR reporter, inhibitor activity; AID 1813; hit rate 0.82% among 300,000; in the data active = inhibition above about 60%;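 also: H4 neuroglioblastoma cells stably carrying SNCA 5'UTR luciferase fusion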
Gli-Sufu antag = blocks Gli-Sufu signaling in a luciferase reporter | inhibition, % at 5 µM | hit rate 0.74% among 340,000 | AID 588413 | Sufu-KO-LIGHT fibroblasts, Gli luciferase reporter luminescence;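 active = inhibition above about 55%, limit read from the data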
Mdm2-MdmX inh = disrupts the human Mdm2-MdmX interaction. O15151+Q00987. SaOS-2 split-luciferase Mdm2/MdmX complementation, luminescence. inhibition, % at 8 µM. hit rate 3% among 330,000. AID 485346;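 active = inhibition of at least 50% at 8 µM in the primary screen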
Target sequence (O15151 whole entry, looked up): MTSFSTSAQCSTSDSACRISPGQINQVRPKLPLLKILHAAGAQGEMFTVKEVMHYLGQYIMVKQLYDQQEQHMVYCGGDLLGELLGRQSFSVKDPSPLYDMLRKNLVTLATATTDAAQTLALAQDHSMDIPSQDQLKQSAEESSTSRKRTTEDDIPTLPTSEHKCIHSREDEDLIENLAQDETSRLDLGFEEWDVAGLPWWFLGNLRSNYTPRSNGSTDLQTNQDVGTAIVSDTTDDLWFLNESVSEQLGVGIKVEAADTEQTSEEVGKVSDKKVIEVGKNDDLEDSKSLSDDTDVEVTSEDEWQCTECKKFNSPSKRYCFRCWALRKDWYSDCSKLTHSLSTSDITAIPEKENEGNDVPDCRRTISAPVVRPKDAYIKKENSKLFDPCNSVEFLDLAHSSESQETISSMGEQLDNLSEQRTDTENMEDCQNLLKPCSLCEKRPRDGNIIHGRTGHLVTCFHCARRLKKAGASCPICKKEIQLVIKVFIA
Target sequence (Q00987 whole entry, looked up): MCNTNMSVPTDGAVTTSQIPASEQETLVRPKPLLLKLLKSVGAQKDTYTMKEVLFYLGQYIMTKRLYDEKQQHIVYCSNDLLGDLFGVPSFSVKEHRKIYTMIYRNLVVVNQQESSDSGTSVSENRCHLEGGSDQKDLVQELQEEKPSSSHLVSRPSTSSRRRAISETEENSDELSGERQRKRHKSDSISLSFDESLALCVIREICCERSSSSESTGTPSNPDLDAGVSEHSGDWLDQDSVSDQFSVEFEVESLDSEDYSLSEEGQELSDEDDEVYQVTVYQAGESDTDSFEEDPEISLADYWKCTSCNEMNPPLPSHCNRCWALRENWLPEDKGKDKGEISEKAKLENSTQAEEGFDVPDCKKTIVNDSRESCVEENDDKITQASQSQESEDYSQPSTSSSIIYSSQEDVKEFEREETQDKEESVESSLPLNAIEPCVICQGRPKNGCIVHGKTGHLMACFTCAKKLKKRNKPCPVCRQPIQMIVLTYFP
Hits are given with their value; - = inactive; . = no result shown. Only some compounds are listed: those with a hit (about 4.1% of all), similar ones and a draw of the others.

SMILES	KLF5 inhibitor	697 NFkB inh	Jurkat NFkB inh	aSyn 5UTR inh	Gli-Sufu antag	Mdm2-MdmX inh
O=C(NC1CCCC1)C(c1cccs1)N(C(=O)c1csnn1)c1ccccc1F (stereo not given)	-	-	-	-	-	-
COc1ccc2cc3c(N)c(C(=O)N4CCCC4)sc3nc2c1	-	-	-	-	-	-
COc1cccc(N(C(=O)CCl)C(C(=O)NCCc2ccccc2)c2cccs2)c1 (stereo not given)	-	.	.	-	93	.
O=C(Nc1ccccc1)Nc1cc(OCC(F)(F)F)cc(OCC(F)(F)F)c1	-	.	.	74.4	-	.
Cc1cccc(C)c1N=C1SC(CC(=O)Nc2c(C)cccc2C)C(=O)N1CCc1ccccn1 (stereo not given)	-	-	-	67.2	-	-
O=C(N/N=C(\c1ccccc1)c1ccccn1)c1ccccc1Cl	-	-	-	67.5	-	-
O=C1/C(=C/C=C/c2ccccc2)Oc2c1ccc(O)c2CN1CCN(CCO)CC1	-	-	-	-	-	-
c1ccc2c(c1)CSc1ccccc1N2	.	-	-	104	-	-
CCOC(=O)c1cc2c(=Cc3ccc(N(C)C)cc3)c3ccccc3n2[n+]1C	.	.	.	.	76	.
Nc1nc(N)c2cc([N+](=O)[O-])ccc2n1	.	.	.	.	-	.
CCOC(=O)C1(C)NC(c2ccccc2F)C2C(=O)N(CC)C(=O)C21 (stereo not given)	-	-	-	-	-	-
CC1=C(/C=C/C(=O)O)C(C)(C)CCC1	-	-	-	-	-	-
Oc1ccc(F)c2cccnc12	-	-	-	-	-	-
COc1ccc(C(CNC(=O)COc2cccc(C(F)(F)F)c2)N2CCCC2)cc1 (stereo not given)	.	-	-	.	-	-
COc1cccc(CNC(=O)c2nnn(CC(=O)Nc3ccc(Br)cc3)c2N)c1	-	-	-	86.0	-	-
Cc1nc(N2CCN(C(=O)c3ccco3)CC2)c2c3c(sc2n1)CC(C)CC3 (stereo not given)	-	-	-	-	79	-
CC(C)(C)c1ccc(Oc2ccc(N)cn2)cc1	-	-	-	87	-	-
C#CC(=O)CC1(CN(Cc2ccccc2)C(=O)OC(C)(C)C)CCCCC1	.	.	.	.	-	.
COc1ccc(/C=C/C(=O)C(C(N)=O)=C2SCCS2)cc1	-	-	-	-	-	-
O=C(CCn1c(=O)c2cccn2c2cccnc21)NCc1cccc(Cl)c1	-	-	-	-	-	-
Nc1ncnc2c1ncn2[C@@H]1O[C@H](CNS(=O)(=O)c2cc(S(=O)(=O)c3ccccc3)cs2)[C@@H](O)[C@H]1O	.	-	.	.	-	-
CCc1nnc(NC(=O)c2ccc(S(=O)(=O)N(C)Cc3ccccc3)cc2)o1	-	-	-	63	-	-
CCCCn1c(N)c(N(CCC(C)C)C(=O)COC(=O)Cc2ccc(Cl)cc2)c(=O)[nH]c1=O	.	.	.	.	-	.
COc1ccc(S(=O)(=O)N2c3ccccc3OCC2CC(=O)O)cc1 (stereo not given)	-	-	-	-	-	-
Cc1ccc(C)c(-c2nc3cc(N)ccc3o2)c1	-	-	-	62.9	-	-
SMILES	KLF5 inhibitor	697 NFkB inh	Jurkat NFkB inh	aSyn 5UTR inh	Gli-Sufu antag	Mdm2-MdmX inh
COc1cc(CN2CCN(CC#Cc3ccccc3)CC2CCO)cc(OC)c1 (stereo not given)	-	-	-	-	56.8	-
C/C(CC(=O)Nc1ccccn1)=N\NC(=O)c1ccccc1O	-	-	-	71	-	-
COc1ccc(-c2nc(N)ncc2Oc2ccccc2Br)c(O)c1	-	-	-	-	-	-
COc1ccc(-n2c(O)c(/C=N/Nc3nc(C)cc(C)n3)c3ccccc3c2=O)cc1OC	-	-	-	120	-	-
C/C(=N\Nc1nc2ccccc2[nH]1)c1ccccn1	-	-	-	86.7	.	-
COc1ccc(-c2nc3c(c(SCC(=O)Nc4cccc(O)c4)n2)Cc2c(CO)cnc(C)c2O3)cc1	-	-	-	-	-	-
Cc1cccc(NC(=O)[C@@H](NC(=O)[C@@H]2Cc3ccccc3CN2)C(C)C)c1	-	-	-	-	-	-
CCC(=O)c1cn(CC(=O)Nc2cccc(C)c2C)c2ccccc12	-	-	-	-	72.6	-
COc1ccc(NC(=O)c2ccccn2)cc1	-	-	-	75	-	-
C[C@H]1COC2=C1C(=O)C(=O)c1c2ccc2c1CCCC2(C)C	-	.	.	101.6	-	.
CCOC(=O)c1nn(-c2ccc(F)cc2)cc1O	-	-	-	-	-	-
Cc1ccc(-n2nc3c(=O)n(CCCC(=O)N4CCC(C(N)=O)CC4)nc(C)c3c2C)cc1	-	-	-	-	-	-
O=C(Nc1ccc2ccccc2c1)N1CCCN(CCOc2ccccc2)CC1	-	-	-	-	-	-
C/C(=N\N=C(/N)c1nonc1N)c1ccc2c(c1)OCO2	-	-	-	-	-	-
O=C(c1ccc(NC2=NC3CS(=O)(=O)CC3S2)cc1)N1CCN(c2ccc([N+](=O)[O-])cc2)CC1 (stereo not given)	-	-	-	-	-	-
O=C(CCc1ccccc1)NNc1cc(N2CCCCC2)nc(N2CCCCC2)n1	-	-	-	82.4	-	-
CNC(=O)c1c(NC(=O)c2ccc(S(=O)(=O)N3CCCCC3)cc2)sc2c1CCN(C(C)C)C2	-	-	-	-	-	-
COc1cc(/C=C(/NC(=O)c2ccccc2)C(=O)Nc2ccccc2)c([N+](=O)[O-])cc1OC	-	-	-	-	-	-
COc1ccc(/C=C2\SC(=O)N(CCC(=O)Nc3ccccc3)C2=O)cc1OC	-	-	-	82	-	-
C[C@H](NC(=O)c1ccc(Cl)c(S(=O)(=O)N2CCOCC2)c1)c1nc2ccccc2[nH]1	.	-	-	.	-	-
COCCN=c1scc(-c2cccs2)n1/N=C/c1ccc(O)c(O)c1O	-	-	-	66.9	-	-
O=C(c1cccc([N+](=O)[O-])c1)N1CCN(c2cccc(Cl)c2)CC1	-	-	-	-	-	-
COc1ccc2[nH]c3c(NCCC4=CCCCC4)ncnc3c2c1	-	.	.	-	67.6	.
COc1cccc2c1C(=O)c1c(O)c3c(c(O)c1C2=O)CC(O)(C(=O)CO)CC3OC1CC(N(C)C)C(O)C(C)O1 (stereo not given)	.	.	.	.	85	.
O=C(N/N=C/c1ccc(Cl)cc1)c1sccc1OCc1ccc(F)cc1	-	-	-	72.5	-	-
SMILES	KLF5 inhibitor	697 NFkB inh	Jurkat NFkB inh	aSyn 5UTR inh	Gli-Sufu antag	Mdm2-MdmX inh
O=C(CSC1=NS(=O)(=O)c2cc(F)ccc2N1)NCc1ccccc1Cl	.	-	-	-	-	-
CN1CCCN(C(=O)c2c(F)cccc2Cl)CC1	-	-	-	-	-	-
COC(=O)c1ccc(OCc2nn[nH]n2)cc1	-	-	-	-	-	-
Cc1ccc(C(C)C)c(OCc2ccc(C(=O)N/N=C/c3cccc(O)c3O)cc2)c1	-	.	.	108	93	.
O=c1[nH]c(=O)n(Cc2ccccc2)c2c1C(C(F)(F)F)(C(F)(F)F)N=C(c1ccco1)N2	-	-	-	-	-	-
COc1cccc(/C=N/NC(=O)c2cc3c(OC)cccc3[nH]2)c1O	-	-	-	86	-	-
COc1ccc(-c2csc(Nc3ccc(S(N)(=O)=O)cc3)n2)cc1OC	-	-	-	62	-	-
O=C(CSc1n[nH]c(-c2ccncc2)n1)Nc1ccc(Cl)c(C(=O)O)c1	-	-	-	-	-	-

Screening results: PubChem, several laboratories
